# ELG1 repair inh – blocks ELG1-dependent DNA repair in HEK293T cells; HEK293T ELG1-luciferase reporter, luminescence, 16 h; DNA damage induced by 5-fluorouridine; Potency, µM (doses to about 46.1 µM), inactives show at the top dose activity change, negative = inhibition, hits mostly inhibitors; 330,000 compounds, 2.3% hits; further: potency means the concentration at half of the fitted maximal effect; nearly all actives have a fitted effect of over 55% in size
#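 DMSO vehicle served as the neutral condition. Each well held 2,000 cells given 5-fluorouridine plus compound; after 16 hr at 37 °C/5% CO2, ONE-Glo was added and luciferase measured 30 min later.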
# DT40 TDP1 CPT – DT40-hTDP1 cell growth loss with CPT; Potency, µM (titrated, usually from 46.2 µM), inactives show at the highest dose activity change, negative = growth inhibition, actives largely listed as inhibitors; chicken DT40 Tdp1-/-;hTDP1 cells + 20 nM CPT, ATP luminescence, 48 h; 420,000 compounds, 12% hits; further: potency means the concentration at half of the fitted maximal effect; nearly all actives have a fitted effect of over 55% in size
#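 Cell growth measured by CellTiter-Glo luminescence after a minimum 48 h, 37 C compound exposure with 20 nM CPT in Tdp1-knockout DT40 cells stably expressing hTDP1, seeded 400/well; qHTS titration format.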
# IL1B secr inh – inhibitors of inflammasome signaling (IL-1 beta secretion) | THP-1 LPS/ATP IL-1B secretion, AlphaLISA, 16 h; hits give low values | activity change, % at 57.5 µM | 360,000 compounds, 4.7% hits | AID 743279; in the data active means activity change below about -50%; inconclusive means mostly about -30% to -49%
#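 THP-1 cells pretreated 1 hr with compounds (up to 57.5 uM final), then stimulated with LPS (250 ng/mL final) plus ATP (1.25 mM final); secreted IL-1B measured by AlphaLISA after 16 hr, decreased signal indicating inhibition.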
# TDP1 cell noCPT – qHTS for Inhibitors of human tyrosyl-DNA phosphodiesterase 1 (TDP1): qHTS in cells in absence of CPT; DT40 Tdp1-/- hTDP1 cells, no CPT, ATP luminescence, 48 h; Potency, µM (titrated, usually from 46.2 µM), for the others: top-dose activity change, negative = growth inhibition, most hits filed as inhibitors; 420,000 compounds, 15% hits; AID 686978, 2013; further: potency means the concentration at half of the fitted maximal effect; nearly all actives have a fitted effect of over 55% in size
#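 No-CPT arm: Tdp1-/-;hTDP1 DT40 cells (400/well) plus compounds, incubated ≥48 hr at 37 °C. Readout CellTiter-Glo luminescence.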
# TDP1 block – TDP1 (human) enzyme inhibition. Potency, µM (highest dose often 130 µM), without a hit: at the top dose activity change, negative = inhibition, hits mostly inhibitors. recombinant TDP1, AlphaScreen DNA substrate cleavage. Q9NUW8. 350,000 compounds, 0.28% hits. AID 485290; further: potency means the concentration at half of the fitted maximal effect; nearly all actives have a fitted effect of over 40% in size
# Target sequence (Q9NUW8 whole entry, looked up): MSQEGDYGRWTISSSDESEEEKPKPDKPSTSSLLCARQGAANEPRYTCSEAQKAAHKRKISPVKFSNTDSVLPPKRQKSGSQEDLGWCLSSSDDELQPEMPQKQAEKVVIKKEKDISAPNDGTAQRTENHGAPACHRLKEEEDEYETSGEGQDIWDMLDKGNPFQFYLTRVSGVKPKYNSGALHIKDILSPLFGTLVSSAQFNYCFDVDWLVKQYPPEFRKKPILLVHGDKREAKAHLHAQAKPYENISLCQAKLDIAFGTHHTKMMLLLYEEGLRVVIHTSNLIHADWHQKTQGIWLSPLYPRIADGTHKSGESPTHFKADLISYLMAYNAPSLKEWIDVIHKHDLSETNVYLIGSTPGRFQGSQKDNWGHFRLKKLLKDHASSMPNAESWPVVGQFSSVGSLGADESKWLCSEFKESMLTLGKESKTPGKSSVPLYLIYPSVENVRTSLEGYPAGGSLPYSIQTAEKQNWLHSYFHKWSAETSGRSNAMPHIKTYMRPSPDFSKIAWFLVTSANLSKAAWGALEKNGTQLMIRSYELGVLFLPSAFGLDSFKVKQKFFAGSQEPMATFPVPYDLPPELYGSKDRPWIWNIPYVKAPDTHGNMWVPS
#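 Enzyme-compound mixtures sat 15 min at room temperature, followed by a 5 min reaction with 15 nM final substrate and 10 min with AlphaScreen beads. Recombinant human Tdp1 was used at 1 nM final.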
# Giardia killer – kills Giardia lamblia. Giardia lamblia trophozoite viability. activity change, % at 7.66 µM, hits read low. 340,000 compounds, 0.15% hits. AID 540267; in the data active means activity change below about -80%; inconclusive means between about -30% and that limit;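 further: parasites exposed to compound for two days anaerobically before the ATP read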
#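 Each well holds 100 Giardia trophozoites and compound. After two days (48 hrs) at 37 deg C in anaerobic conditions, ATP is quantified by luminescence.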
# The depositor's hits bear a star; u = inconclusive; x = no result given; [ ] = dose if it differs, or a comment. The list is not random: actives were taken first. Their share in the collection is about 19%. Unless noted, the call rests on the fitted dose curve; in most records, active means well fitted curve in the direction sought with a large enough effect; inconclusive means small, poorly fitted or top-dose-only effect, or another doubt; inactive means no such curve, though single readings can be large; an effect the other way counts as inactive or inconclusive. On the % scale 0 is the no-effect control and ±100 the full control effect.
SMILES,ELG1 repair inh,DT40 TDP1 CPT,IL1B secr inh,TDP1 cell noCPT,TDP1 block,Giardia killer
O=CN/C=C/c1cc(O)ccc1O,-11%,4.1µM*,-22,4.6µM*,7.9µM*,13
O=C(c1cnn(-c2ccc(F)cc2)c1-n1cccc1)N1CCN(c2ccccc2)CC1,x,x,x,x,3%,x
O=C(NC1CCCC1)c1nc(-c2c(F)cccc2F)oc1-c1ccccc1,x,u,-4,u,x,x
CCOC(=O)c1cccc(NC(=O)C2CCN(S(=O)(=O)c3ccc4c(c3)oc(=O)n4C)CC2)c1,x,u,x,21µM*,-1%,x
Cc1nc(-c2ccc(S(=O)(=O)N3CCN(c4ccccc4F)CC3)cc2)co1,x,u,x,u,-12%,x
CC1CN(S(=O)(=O)c2cccc(C(=O)OCC(=O)NCc3ccccc3)c2)CC(C)O1 (stereo unspecified),6%,u,14,u,-6%,3
Cc1cccc(NS(=O)(=O)c2ccc(C)c(C(=O)NCC(c3ccco3)N3CCCCC3)c2)c1 (stereo unspecified),u,21µM*,-3,18µM*,7%,1
CCc1nnc(NS(=O)(=O)c2ccc(NC(=O)c3ccc([N+](=O)[O-])s3)cc2)s1,x,-7%,-6,-5%,x,x
O=C1OC(/C(=C\Nc2cc(Cl)ccc2O)[N+](=O)[O-])c2ccccc21 (stereo unspecified),u,9%,-170*,u,7%,-22
CC1NC(=O)NC1CCCCCC(=O)Nc1ccc(F)cc1 (stereo unspecified),0%,-20%,-97*,-1%,8%,-8
Cc1nn(C)cc1C(=O)/C=C/c1ccc([N+](=O)[O-])cc1,16%,u,-99*,18µM*,0%,-6
O=[N+]([O-])c1ccc(/C=N/Nc2cc(Cl)nc(-c3ccccc3)n2)cc1,11%,u,-1,u,2%,-14
O=C(CSc1nc(=O)[nH]c2c1CCCC2)NCc1ccc(F)cc1,x,u,x,u,3%,x
CCN(CC)S(=O)(=O)c1cccc(-c2nnc(SCCOc3ccccc3C)o2)c1,u,u,-7,u,-1%,-3
CCOC(=O)C1CCN(C(=O)Nc2ccc3nc(-c4ccco4)c(-c4ccco4)nc3c2)CC1,u,u,-11,18µM*,35µM*,7
COc1ccc(OC)c(Nc2nc(N)c([N+](=O)[O-])c(NC3CCCCC3)n2)c1,3%,8.2µM*,14,u,x,-2
O=C(Nc1ccc2c(c1)OCO2)N1CCN(c2ccccc2Cl)CC1,u,-24%,-27,u,5%,-16
CN(C(=O)Nc1cn(C)c(=O)c2ccccc12)c1ccccc1,x,-5%,x,-3%,1%,x
COc1ccc(NS(=O)(=O)c2ccc3c(c2)OCCO3)cc1OC,2.3µM*,7.3µM*,-1,5.8µM*,x,-22
CC(=NNC(=S)N1CCCCC1)c1cccc(C)n1,x,0.0092µM*,0,0.018µM*,x,-18
CNC(=O)C1CC(=O)N(CCc2ccc(C)cc2)C1 (stereo unspecified),-2%,8%,-1,-7%,x,-8
CCN(CC)CCCNC(=O)CN1C(=O)CCn2nc(-c3cn(C)c4ccccc34)cc21,x,-1%,x,9%,1%,x
Cc1c(NC(=O)c2ccc(Br)o2)cccc1-c1nc2ccccc2o1,x,26µM*,x,23µM*,-6%[12.3 µM],x
Cc1ccc(CNC(=O)Nc2cc(C(=O)NCc3ccc(C(C)C)cc3)ccc2N2CCCC2)cc1,x,u,x,u,6%,x
CCC(COC)NC(=O)CCc1nnc(Cc2cccc(C(F)(F)F)c2)o1 (stereo unspecified),u,-7%,-1,-4%,3%,17
SMILES,ELG1 repair inh,DT40 TDP1 CPT,IL1B secr inh,TDP1 cell noCPT,TDP1 block,Giardia killer
CCOc1ccccc1NC(=O)CSc1ncc(S(=O)(=O)c2ccc(C)c(C)c2)c(N)n1,x,u,x,23µM*,1%,x
Cc1cc(Cl)ccc1OCC(=O)NCc1ccncc1,u,u,-1,u,0%,4
COC(=O)Cn1c(=NC(=O)c2cccc(OC)c2)sc2cc(OC)ccc21,u,-74%,-6,23µM*,x,8
NC(c1ccccc1)c1csc(Nc2ccc(S(N)(=O)=O)cc2)n1 (stereo unspecified),x,-16%,42,-13%,x,x
CCCCNC(=O)CCCn1c(=O)c2ccccc2n(Cc2ccccc2C)c1=O,x,u,x,21µM*,5%,x
CC/C=C/C(=O)N1CC2(CC(c3cccc(NC(=O)COc4ccc(Cl)cc4)c3)=NO2)C[C@H]1C(N)=O (stereo partly specified),16µM*,29µM*,u,u,-1%,-6
COc1ncc2nc(-c3ccc(F)cc3)c(=O)n(C)c2n1,x,-9%,x,3%,x,x
Cc1ccc(C(=O)N2CCC(Cc3ccccc3)CC2)cc1S(=O)(=O)N1CCOCC1,u,u,-18,9.2µM*,0%,-10
Cc1cccc(N2CCN(C(=O)c3cccc(S(=O)(=O)N4CCCCC4)c3)CC2)c1C,13µM*,u,17,u,1%,13
COc1cccc(CN2C(=O)CCC2(C)C(=O)NC2CCCC2)c1 (stereo unspecified),10%,3%,-13,-1%,-1%,-4
Cc1cccc(OCC(=O)Nc2ccncc2)c1C,-6%,12µM*,-6,8.2µM*,0%,3
CCOC(=O)c1ccc(NC(=O)Cc2coc3cc(C)cc(C)c23)cc1,x,u,x,18µM*,1%,x
O=S(=O)(Nc1ccc(-c2csc(-c3ccccc3)n2)cc1)c1ccccc1,10%,-41%,-102*,18µM*,-3%,-18
CCC(C)Oc1cc(-c2ccnc(Nc3cccc(Cl)c3)n2)ccn1 (stereo unspecified),u,u,-86*,u,-1%,1
O=S(=O)(c1cnc(Cl)c(Cl)c1)N1CCc2ccccc21,9%,u,-65*,16µM*,5%,2
Cc1ccc(S(=O)(=O)CCC(=O)OCC(=O)NCc2ccc(F)cc2)cc1,x,-5%,27,-11%,x,x
N#Cc1c(C(F)(F)F)cc(-c2cccs2)nc1SCc1ccccc1F,x,u,x,u,3%,x
O=C(O)CNC(=O)c1ccccc1I,x,-9%,x,1%,10%,x

# From PubChem
